Structures are written as SMILES. “And” between values parts separate entries of the source, which are not always exact repeats. Equal values may be shown once. The source made the active and inactive calls. No rule for the calls is given here.

For orientation: AC50 means the concentration at which the activity in the assay is half-maximal.

For one assay the following is noted: Ebola virus entry assay, blue channel fluorescence.
As to `Cc1ccc(-n2nc(C(C)(C)C)cc2NC(=O)Nc2ccc(OCCN3CCOCC3)c3ccccc23)cc1`, the AC50 is 25.1 µM (active).
Same read-out and setting: under `CC(C)C[C@H](NC(=O)[C@H](CCc1ccccc1)NC(=O)CN1CCOCC1)C(=O)N[C@@H](Cc1ccccc1)C(=O)N[C@@H](CC(C)C)C(=O)[C@@]1(C)CO1` stands 0.316 µM (active); under `C=CC(=O)Nc1cc2c(Nc3ccc(F)c(Cl)c3)ncnc2cc1OCCCN1CCOCC1`, 3.16 µM (active).
Take `Oc1cc(Cl)ccc1Oc1ccc(Cl)cc1Cl`: the AC50 was 15.8 µM (active).
Turning to `CC1=C(/C=C/C(C)=C/C=C/C(C)=C/C(=O)Nc2ccc(O)cc2)C(C)(C)CCC1`, the AC50 is 39.8 µM (active).
On the same count and under the same terms, as for `COc1ccc(C(=O)c2c(C)n(CCN3CCOCC3)c3ccccc23)cc1`, the figure is 39.8 µM (active); as for `COc1cc(Nc2c(C#N)cnc3cc(OCCCN4CCN(C)CC4)c(OC)cc23)c(Cl)cc1Cl`, 2.82 µM (active); as for `Fc1ccc(C(OCCN2CCN(CCCc3ccccc3)CC2)c2ccc(F)cc2)cc1`, 3.98 µM (active).
The same measure, in the same setting: under `COc1cc2c(N3CCN(C(=O)Nc4ccc(OC(C)C)cc4)CC3)ncnc2cc1OCCCN1CCCCC1` stands 11.2 µM (active); under `O=c1[nH]c2ccccc2n1CCCN1CCC(n2c(=O)[nH]c3cc(Cl)ccc32)CC1`, 39.8 µM (active).
For the compound `O=c1oc2ccccc2c(O)c1C(CC(O)c1ccc(-c2ccc(Br)cc2)cc1)c1ccccc1` (stereo not drawn), the result was inactive.
Take `COc1cccc2c1C(=O)c1c(O)c3c(c(O)c1C2=O)C[C@@](O)(C(=O)CO)C[C@@H]3O[C@H]1C[C@H](N)[C@H](O)[C@H](C)O1`: the AC50 was 15.8 µM (active).
As to `CN1CC[C@H](c2c(O)cc(O)c3c(=O)cc(-c4ccccc4Cl)oc23)[C@H](O)C1`, the outcome was inactive.
On the same count and under the same terms, under `CCC1(C2=NCCN2)Cc2ccccc2O1` (stereo not drawn) stands “inactive”.
Consider `CC1(CN2CCC(n3c(=O)[nH]c4ccccc43)CC2)OCc2ccccc2-n2cccc21` (stereo not drawn), for which the AC50 is 20 µM (active).
Same read-out and setting: as for `COc1cc([C@@H]2c3cc4c(cc3[C@H](O)[C@H]3COC(=O)[C@H]23)OCO4)cc(OC)c1OC`, the figure is 11.2 µM (active); as for `Cc1cc2c(C(C)C)c(O)c(O)c(C=O)c2c(O)c1-c1c(C)cc2c(C(C)C)c(O)c(O)c(C=O)c2c1O`, 39.8 µM (active).
As for `O=C1NCN(c2ccccc2)C12CCN(CC1COc3ccccc3O1)CC2` (stereo not drawn), the result was inactive.
Still for that read-out and setting: as for `O=c1c(O)c(-c2ccc(O)c(O)c2)oc2cc(O)cc(O)c12`, the entry is “inactive”.
`C=C(C)[C@H]1Cc2c(ccc3c2O[C@@H]2COc4cc(OC)c(OC)cc4[C@@H]2C3=O)O1`: the concentration at half-maximal activity (AC50) was 10 µM (active).
As to `CN1C(=S)CN=C(c2ccccc2)c2cc(Cl)ccc21`, the call was inactive.
As for `Cn1c(CCCC(=O)O)nc2cc(N(CCCl)CCCl)ccc21`, the outcome was inactive.

The conditions of the next assay: Ebola virus entry assay, ratio channel.
As to `Cc1ccc(-n2nc(C(C)(C)C)cc2NC(=O)Nc2ccc(OCCN3CCOCC3)c3ccccc23)cc1`, the half-maximal activity concentration (AC50) is 20 µM (active).
The same measure, in the same setting: as for `CC(C)C[C@H](NC(=O)[C@H](CCc1ccccc1)NC(=O)CN1CCOCC1)C(=O)N[C@@H](Cc1ccccc1)C(=O)N[C@@H](CC(C)C)C(=O)[C@@]1(C)CO1`, the figure is 0.708 µM (active); as for `C=CC(=O)Nc1cc2c(Nc3ccc(F)c(Cl)c3)ncnc2cc1OCCCN1CCOCC1`, 2.82 µM (active); as for `Oc1cc(Cl)ccc1Oc1ccc(Cl)cc1Cl`, 7.08 µM (active) and 14.1 µM (active).
Regarding `CC1=C(/C=C/C(C)=C/C=C/C(C)=C/C(=O)Nc2ccc(O)cc2)C(C)(C)CCC1`, the outcome was inactive.
Still for that read-out and setting: as for `COc1ccc(C(=O)c2c(C)n(CCN3CCOCC3)c3ccccc23)cc1`, the entry is “inactive”.
For the compound `COc1cc(Nc2c(C#N)cnc3cc(OCCCN4CCN(C)CC4)c(OC)cc23)c(Cl)cc1Cl`, the AC50 is 1.41 µM (active).
As to `Fc1ccc(C(OCCN2CCN(CCCc3ccccc3)CC2)c2ccc(F)cc2)cc1`, the AC50 was 2.82 µM (active).
The same measure, in the same setting: under `COc1cc2c(N3CCN(C(=O)Nc4ccc(OC(C)C)cc4)CC3)ncnc2cc1OCCCN1CCCCC1` stands 10 µM (active); under `O=c1[nH]c2ccccc2n1CCCN1CCC(n2c(=O)[nH]c3cc(Cl)ccc32)CC1`, 25.1 µM (active).
For `O=c1oc2ccccc2c(O)c1C(CC(O)c1ccc(-c2ccc(Br)cc2)cc1)c1ccccc1` (stereo not drawn), the outcome was inactive.
In the case of `COc1cccc2c1C(=O)c1c(O)c3c(c(O)c1C2=O)C[C@@](O)(C(=O)CO)C[C@@H]3O[C@H]1C[C@H](N)[C@H](O)[C@H](C)O1`, the concentration at half-maximal activity (AC50) is 14.1 µM (active).
For `CN1CC[C@H](c2c(O)cc(O)c3c(=O)cc(-c4ccccc4Cl)oc23)[C@H](O)C1`, the result was inactive.
On to `CCC1(C2=NCCN2)Cc2ccccc2O1` (stereo not drawn), for which the outcome was inactive.
Take `CC1(CN2CCC(n3c(=O)[nH]c4ccccc43)CC2)OCc2ccccc2-n2cccc21` (stereo not drawn): the AC50 is 15.8 µM (active).
The same measure, in the same setting: as for `COc1cc([C@@H]2c3cc4c(cc3[C@H](O)[C@H]3COC(=O)[C@H]23)OCO4)cc(OC)c1OC`, the figure is 5.01 µM (active).
Regarding `Cc1cc2c(C(C)C)c(O)c(O)c(C=O)c2c(O)c1-c1c(C)cc2c(C(C)C)c(O)c(O)c(C=O)c2c1O`, the outcome was inactive.
`O=C1NCN(c2ccccc2)C12CCN(CC1COc3ccccc3O1)CC2` (stereo not drawn): the result was inactive.
Consider `C=C(C)[C@H]1Cc2c(ccc3c2O[C@@H]2COc4cc(OC)c(OC)cc4[C@@H]2C3=O)O1`, for which the concentration at half-maximal activity (AC50) is 8.91 µM (active).
For `CN1C(=S)CN=C(c2ccccc2)c2cc(Cl)ccc21`, the result was inactive.
`Cn1c(CCCC(=O)O)nc2cc(N(CCCl)CCCl)ccc21`: the result was inactive.

These data come from PubChem BioAssay (NCATS).
